# Assay outcomes: PubChem BioAssay, National Center for Advancing Translational Sciences (NCATS)
# Compounds with a hit are over-represented: about 12% of the library has one in this group of screens.
# PLK1 PBD block = inhibitors of human PLK1 polo-box domain binding; Potency, µM, for inactives: max response, negative = inhibition, hits mostly inhibitors; actives 2.8% (n = 360,000); P53350; Plk1 PBD binding of FITC phosphopeptide, fluorescence polarization; also: series mostly up to about 57 µM; % is scaled to controls: 0 for no effect and ±100 for the full control effect; nearly all actives have a fitted effect of over 65% in size
# Target sequence (P53350 whole entry, looked up, the tested form may be a part): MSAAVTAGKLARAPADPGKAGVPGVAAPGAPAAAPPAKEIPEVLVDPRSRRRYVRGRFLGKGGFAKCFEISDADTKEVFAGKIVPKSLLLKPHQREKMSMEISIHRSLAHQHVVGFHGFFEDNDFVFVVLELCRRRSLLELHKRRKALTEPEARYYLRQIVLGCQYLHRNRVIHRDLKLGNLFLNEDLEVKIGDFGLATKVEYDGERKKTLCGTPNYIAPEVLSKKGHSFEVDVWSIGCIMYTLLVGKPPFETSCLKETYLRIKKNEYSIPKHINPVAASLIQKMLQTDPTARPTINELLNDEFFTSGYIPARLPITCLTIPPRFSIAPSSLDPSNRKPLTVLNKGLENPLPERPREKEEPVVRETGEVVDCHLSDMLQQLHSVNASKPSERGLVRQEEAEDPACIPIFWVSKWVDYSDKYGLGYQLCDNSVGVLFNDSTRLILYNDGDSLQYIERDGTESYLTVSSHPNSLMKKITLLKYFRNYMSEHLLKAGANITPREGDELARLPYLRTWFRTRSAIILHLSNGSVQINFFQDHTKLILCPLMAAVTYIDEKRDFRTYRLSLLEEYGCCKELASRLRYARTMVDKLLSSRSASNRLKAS
# BAZ2B block = inhibitors of human BAZ2B bromodomain | Q9UIF8 | AlphaScreen BAZ2B-H3K14Ac peptide displacement | Potency, µM (series often up to 114 µM), for inactives: at the top dose activity change, negative = inhibition, usual class: inhibitors | actives 4.4% (n = 360,000) | AID 504333; also: % is scaled to controls: 0 for no effect and ±100 for the full control effect; nearly all actives have a fitted effect of over 60% in size
#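 Protein-peptide AlphaScreen: BAZ2B 50 nM, b-H3K14Ac 50 nM, 1x PBS pH 7.4 + 0.01% Tween-20. Preincubation 30 min RT; cpd 30 min RT (top 110 uM); beads 20 min RT, light-protected.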
# JMJD2A Tudor inh = JMJD2A Tudor domain (human) inhibition. O75164. AlphaScreen JMJD2A-Tudor / H3K4me3 peptide binding. Potency, µM (highest dose often 114 µM), for the others: top-dose activity change, negative = inhibition, most hits filed as inhibitors. actives 4.4% (n = 390,000); also: % is scaled to controls: 0 for no effect and ±100 for the full control effect; nearly all actives have a fitted effect of over 50% in size
# HP1b chromo inh = blocks HP1-beta chromodomain binding to methylated histone tails. P83916. AlphaScreen HP1-beta / biotin-H3K9me3 peptide binding. Potency, µM (series often up to 114 µM), for the others: at the top dose activity change, negative = inhibition, usual class: inhibitors. actives 0.56% (n = 390,000); also: nearly all actives have a fitted effect of over 70% in size
#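 Compound inhibition of the preformed complex between 50 nM HP1-beta and 50 nM biotinylated H3K9me3 peptide was read by AlphaScreen. Buffer was PBS pH 7.4 with 0.01% Tween-20. Incubations ran 30 min at room temperature, with 10 ug/mL donor/acceptor beads.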
# G9a inh = inhibitors of human histone lysine methyltransferase G9a | AID 504332 | G9a H3K9 monomethylation, AlphaScreen, 2 h | actives 8.8% (n = 350,000) | Potency, µM (top dose mostly 102 µM), for inactives: at the highest dose activity, negative = inhibition, hits mostly inhibitors | Q96KQ7; also: % is scaled to controls: 0 for no effect and ±100 for the full control effect; nearly all actives have a fitted effect of over 75% in size
#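 Quantitative HTS format: methyltransferase activity on a biotin-tagged H3K9 peptide is measured by AlphaScreen, using a rabbit anti-monomethyl-H3K9 antibody with streptavidin donor and anti-IgG acceptor beads. Final levels are 20 nM enzyme, 500 nM peptide, 20 uM SAM; 2 h RT.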
# Sfp PPTase inh = inhibitors of Bacillus subtilis Sfp phosphopantetheinyl transferase; actives 3.5% (n = 310,000); Potency, µM, without a hit: largest response in the series, negative = inhibition, actives largely listed as inhibitors; Q9F4F7; Biochemical Sfp PPTase activity, qHTS;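 also: the enzyme is Sfp with the accession as filed and its product quenches rhodamine fluorescence; 0% = enzyme reaction without inhibitor and -100% = no enzyme wells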
#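 Buffer: 50 mM Hepes-Na pH 7.6, 10 mM MgCl2, 0.01% Nonidet P-40, 0.01% BSA. Enzyme 15 nM, pre-exposed to compound 15 min; substrates then added and fluorescence change tracked over 30 min.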
# The depositor's hits bear a star; ? = inconclusive; nt = no result shown; ! = a repeat was not active; [ ] = remark or other dose. Calls follow the shape of the dose curve; as a rule, active = well fitted curve in the direction sought with a large enough effect; inconclusive = small, poorly fitted or top-dose-only effect, or another doubt; inactive = no such curve, though single readings can be large; an effect the other way counts as inactive or inconclusive. Potency is read from the fitted curve at half-maximal effect.
SMILES,PLK1 PBD block,BAZ2B block,JMJD2A Tudor inh,HP1b chromo inh,G9a inh,Sfp PPTase inh
Cc1ccc(NC(=O)c2cccnc2)cc1S(=O)(=O)N1CCOCC1,-2.0%,-5.7%,-15.9%,33.2%,50.1µM*,nt
CC(C)CCN(C(=O)CCCSc1nc2ccccc2[nH]1)c1c(N)n(Cc2ccccc2)c(=O)[nH]c1=O,-21.4%,3.4%,-20.7%,53.4%,?,nt
CC(C)SC1=NC(C)(C)C=C(/C=C/c2ccc(Cl)cc2Cl)N1,-28.0%,?,-31.2%,-18.6%,44.7µM*,2.7%
O=C(NC1CCCCC1)C1CCN(c2nccs2)CC1,?,6.2%,79.4µM*,-20.1%,-23.0%[59 µM],8.6%
CSc1ccc(CN2C(=O)C(F)(F)Oc3c(C(C)=O)cccc32)cc1,5.7%,nt,nt,nt,nt,nt
O=C(Nc1nnc(S(=O)(=O)N2CCCC2)s1)c1ccccc1Cl,-3.0%,5.01µM*!,?,36.8%,?,13.3%
N=C1c2c(cc(=O)n3c2[nH]c2ccccc23)CN1CCN1CCOCC1,-0.1%,nt,-17.4%,10.4%,35.5µM*,2.5%
COc1ccc(C2CC2/C(=N/O)c2ccccc2)cc1 (stereo not given),13.4µM*,-2.7%,14.1µM*,?,20.2%,0.1%
O=C1C[C@@H](O)[C@@H](O)[C@H]2[C@@H]3C(=O)N(C[C@@H]4CCCO4)C(=O)[C@@H]3CC[C@H]12,nt,nt,nt,nt,nt,9.7%
COc1ccc(Cc2c(-c3ccc(F)cc3)nc3ccc(Cl)cn23)c(C)c1,-5.8%,nt,nt,nt,nt,nt
Cc1ccc(-c2csc3ncnc(Nc4ccc(N5CCOCC5)cc4)c23)cc1,26.7µM*,44.7µM*,-35.1%[11.4 µM],?,?,?
O=C(Nc1cc(-c2nc3cc(Cl)ccc3o2)ccc1Cl)c1cc2ccccc2o1,nt,-16.1%,-2.6%,44.1%,13.0%[59 µM],nt
Cc1ccccc1OCC(=O)OCC(=O)Nc1ncc(Cl)c(C)c1Cl,-25.9%,56.2µM*,?,4.8%,14.7%[2.33 µM],nt
COC(=O)C1=C(C(=O)OC)SC(=C2C(=S)C(C)(C)N(C(=O)C3CC3)c3ccccc32)S1,-12.2%,8.91µM*,6.31µM*,7.08µM*,1.58µM*,-12.1%
COc1ccccc1CNC(=O)/C=C/c1ccc(Br)o1,-14.1%,?,-16.1%,24.9%,28.2µM*,10µM*
Nc1[nH]n(-c2ccccc2)c(=O)c1N=Nc1ccccc1,-8.3%,7.94µM*,12.6µM*,?,4.47µM*,9.4%
CC(C)(C)C(=O)NC(=S)Nc1cccc(C(=O)O)c1,2.7%,-7.0%,-11.7%,38.7%,0.0%[0.501 µM],?
COc1ccc(CNS(=O)(=O)c2ccc(N3CCCCS3(=O)=O)cc2)cc1,nt,-8.2%,0.0%,17.1%,-1.4%[59 µM],nt
CCCOc1ccc(C(=O)Nc2nc(C)c(Cc3ccc4c(c3)OCO4)s2)cc1,-25.5%,-25.1%,-17.9%,23.5%,-3.7%[59 µM],?
Cc1cc(NC(=O)CN2CCN(c3ccc(O)cc3)CC2)no1,0.0%,-10.7%,89.1µM*,?,14.7%[0.501 µM],79.4µM*
CCCCOC(=O)c1ccc(NC(=O)CSc2nc3c(c(=O)[nH]2)CCCC3)cc1,nt,-14.3%,-9.9%,10.4%,?,nt
CN1C(=O)NC(c2ccccc2[N+](=O)[O-])C2=C1CCCC2=O (stereo not given),-25.5%,-21.5%,-2.7%,17.2%,44.7µM*,-28.4%
Cc1ccc(N=Cc2cc(Cc3ccccc3Cl)cc([N+](=O)[O-])c2O)c(O)c1,?,25.1µM*,14.1µM*,?,31.6µM*,50.1µM*
